Results with a measured potency or affinity are listed apart. Values without a mark were called inactive. The rule behind the calls is not given here.
experiment: HEK293 cell cytotoxicity, dose response, cytotoxicity control, plate reader, cherry-picked samples (AID 743446); details: hits give low values; at 26 µM unless noted

| Structure (SMILES) | max activity |
| --- | --- |
| CC(C)Oc1ccc(CNC(=O)CC(c2ccccc2)c2cc(Cl)ccc2O)cc1 (centres undefined) | 29.6% [at 0.8 µM] |
| O=C(NCCc1ccccc1)c1ccc2nccnc2c1 | 9% |
| Cc1ccc2nc(-c3ccc(NC(=O)c4cccnc4)cc3)oc2c1 | -17.1% [at 0.1 µM] |
| C[C@H](CO)N1C[C@H](C)[C@H](CN(C)Cc2ccccc2)Oc2c(NS(=O)(=O)c3cn(C)cn3)cccc2C1=O | 13% [at 1.6 µM] |
| Cc1ccc2nc(-c3ccc(Br)cc3)cn2c1 | 0% [setting not given] |
| CCOC(=O)c1cn2nc(N3CCCC3)ccc2n1 | -7.31% [at 6 µM] |
| O=C(COc1ccc2ccccc2c1)Nc1nccs1 | 38.6% [at 0.195 µM] |
| COc1ccc(-c2cn3cc(C)ccc3n2)cc1F | 44.7% [at 12 µM] |
| CCOC(=O)c1cn2nc(N3CCCCC3)ccc2n1 | -14% [at 3 µM] |
| CC(C)c1ccc2c(c1)C(N1CCNCC1)Cc1ccc(F)cc1S2 (centres undefined) | -119% |
| CC(C)(C)c1ccc(C(=O)NCCOc2ccccc2F)cc1 | 23.5% |
| COc1ccc(CCNC(=O)C2CCN(S(=O)(=O)c3ccc(Cl)cc3)CC2)cc1OC | -15% [at 0.05 µM] |
| O=C(O)c1ccc(N/N=C/c2ccc3ncccc3c2)cc1 | 14.9% [at 12 µM] |
| C[C@H]1CCCCO[C@@H](CN(C)C(=O)Nc2ccc3c(c2)OCO3)[C@@H](C)CN([C@@H](C)CO)C(=O)c2cc(NC(=O)NC3CCCCC3)ccc2O1 | 26.2% [at 23.5 µM] |
